Data published in PubChem BioAssay (NCATS).
Inconclusive results are not listed. A call without a number means that no potency is given here. Calls of active or inactive are those of the source. The call rests on the fitted dose curve; in most records, active means well fitted inhibition curve with a large enough effect; inconclusive means small, poorly fitted or top-dose-only effect; inactive means flat fitted curve, though single readings scatter.

target: Glutathione peroxidase 1 (Homo sapiens) (UniProt P07203); assay: Primary qHTS Assay for Inhibitors of Recombinant Selenoprotein Glutathione Peroxidase 1 (GPX1) (AID 1845191); details: recombinant GPX1, GR-coupled NADPH fluorescence, 15 min; series mostly up to 48.8 µM; further: nearly all actives have a fitted effect of over 65% in size
Sequence (P07203 whole entry, looked up): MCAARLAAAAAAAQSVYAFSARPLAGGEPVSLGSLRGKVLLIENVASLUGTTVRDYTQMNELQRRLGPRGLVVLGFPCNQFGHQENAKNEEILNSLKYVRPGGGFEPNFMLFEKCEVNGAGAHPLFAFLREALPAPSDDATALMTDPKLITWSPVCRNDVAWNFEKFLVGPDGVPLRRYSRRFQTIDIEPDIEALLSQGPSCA
Procedure, shortened: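 GR-coupled readout: NADPH consumption tracked by fluorescence, ex 340/em 450 nm, at t=0 and after 15 min at RT. Final mix 10 nM GPX1, 1 mM GSH, 0.5 mM CHP, 0.5 mM NADPH, 100 nM GR, 0.01% BSA, following 30 min enzyme–compound preincubation.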

SMILES	Potency
CC1CCC2(O1)C(C)(C)CC(O[C@@H]1O[C@H](CO[C@@H]3OC[C@](O)(CO)[C@H]3O)[C@@H](O)[C@H](O)[C@H]1O)CC2(C)O (stereo partly specified)	inactive
C[C@]12CCC(=O)C=C1[C@@H](O)C[C@@H]1[C@@H]2[C@@H](O)C[C@@]2(C)[C@H]1CC[C@]2(O)C(=O)CO	inactive
CC1CC(=O)C2=C(O1)OC1(C)CCC3C(C)(C)C=CC(=O)C3(C)C1C2 (stereo unspecified)	inactive
C/C=C1\[C@H](O[C@@H]2O[C@H](CO)[C@@H](O)[C@H](O)[C@H]2O)OC=C(C(=O)OC)[C@H]1CC(=O)OC	inactive
CC(=O)O[C@H]1[C@H](C)[C@@H](O)[C@H]2[C@@H]1C=C(C(=O)O)[C@H]1C[C@@H]3[C@H]([C@H]21)[C@H]1C(=O)O[C@@H]2CC[C@@]3(C)O[C@]1(O)[C@@H]2C	inactive
NC(Cc1c[nH]c2ccccc12)C(=O)NC(CCC(=O)O)C(=O)O (stereo unspecified)	inactive
C=C1C(OC(C)=O)C(=O)C2C(C)(C)C(OC(C)=O)CCC2(C)C1CC(OC(C)=O)/C(C)=C/COC(C)=O (stereo unspecified)	inactive
CC1(C)CCC[C@@]2(C)[C@H]1[C@H](O)C=C1COC(=O)[C@@]12O	inactive
COC(=O)c1cc(CN2CCN(C(=N)N)CC2)cc(C(=O)N2CCN(C(=O)c3ccc(C(=N)N)cc3)CC2)c1	inactive
O=C1NC(=Nc2ccccc2F)S/C1=C\c1ccc(C(=O)O)cc1	inactive
CC(=O)OC[C@@]12[C@@H](OC(C)=O)C[C@@H](C)[C@](C)([C@@H]3C[C@H]4C=CO[C@H]4O3)[C@H]1CCC[C@]21CO1	inactive
